Some test systems named below: SK-MEL-2 melanoma; EKVX NSCLC; SN12C renal; TK-10 renal; ACHN renal; CAKI-1 renal; CCRF-CEM leukemia; MOLT-4 leukemia; RPMI-8226 leukemia; OVCAR-8 ovarian; OVCAR-5 ovarian; OVCAR-4 ovarian; SK-OV-3 ovarian; OVCAR-3 ovarian; NCI/ADR-RES ovarian; SR leukemia; IGROV1 ovarian; HS 578T breast; A498 renal.
Holding throughout (assay): NCI-60 one-dose screen, 48 h (100 = growth as untreated, 0 = no growth, -100 = all killed)
What all share (conditions): 10 µM

Drawing on PubChem BioAssay (NCI), this text covers growth for nine compounds.

Molecules are shown by their SMILES. About 83,000 compounds went through this panel and 20% of them were active in at least one assay; those are over-represented in the sample as a whole.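 Assay: single dose, 48 h. Readout: percent growth (0 = no net growth; negative = cell death). Active: <10.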 Values without a mark were called inactive. The source made the active and inactive calls.

Take `Fc1ccc(C(c2ccc(F)cc2)C(Cl)Cl)cc1`: the growth was 97.1% in the assay on SK-MEL-2 melanoma; 101% in the assay with EKVX NSCLC; 108% in the assay with SN12C renal; 110% with TK-10 renal; 102% with ACHN renal; 96.8% in the assay with CAKI-1 renal. The growth with CCRF-CEM leukemia was 93.7%; with MOLT-4 leukemia it was 94.2%; with RPMI-8226 leukemia, 97.3%; with OVCAR-8 ovarian, 101%; with OVCAR-5 ovarian, 105%; in the assay on OVCAR-4 ovarian, 105%. The growth in the assay on SK-OV-3 ovarian was 106%; in the assay on OVCAR-3 ovarian, 105%; in the assay on NCI/ADR-RES ovarian, 107%.

Consider `COc1ccc(-c2nn(-c3cccc(Cl)c3)cc2-c2c(C#N)c(=O)n3[nH]c(-c4ccc(C)cc4)nc3c2C#N)cc1`, for which the growth in the assay on SK-MEL-2 melanoma was 46%; with EKVX NSCLC, 37.9%; in the assay on SN12C renal it was 60.9%; with TK-10 renal it was 58%; in the assay with ACHN renal, 43.2%; in the assay on CAKI-1 renal it was 15.2%. The growth in the assay with CCRF-CEM leukemia is 31.4%; with MOLT-4 leukemia, -23.8% (active); in the assay on SR leukemia, 1.64% (active); with OVCAR-8 ovarian it was 14.3%; in the assay on OVCAR-5 ovarian, 87%; in the assay on OVCAR-4 ovarian it was 57.1%. Further, the growth in the assay with SK-OV-3 ovarian was 55.7%; in the assay with IGROV1 ovarian, 38.5%; with OVCAR-3 ovarian, 97%; in the assay on HS 578T breast, 43.4%; in the assay on NCI/ADR-RES ovarian it was 51.2%.

As to `O=C(Nc1ccc(F)cc1)c1cc2ccccc2cc1O`, the growth in the assay on SK-MEL-2 melanoma is 84.7%; in the assay on EKVX NSCLC it was 87.2%; with SN12C renal, 79.1%; in the assay on TK-10 renal, 141%; in the assay on ACHN renal it was 80.8%; in the assay with A498 renal it was 69.2%. Besides, the growth is 71.6% with CCRF-CEM leukemia; 46.9% with MOLT-4 leukemia; 43.2% with SR leukemia; 37.9% with RPMI-8226 leukemia; 82.7% in the assay with OVCAR-8 ovarian; 100% in the assay on OVCAR-5 ovarian. For the same compound, the growth in the assay on OVCAR-4 ovarian was 57.8%; in the assay with SK-OV-3 ovarian, 52.2%; in the assay on IGROV1 ovarian, 68.4%; in the assay with OVCAR-3 ovarian, 84.6%; in the assay with HS 578T breast, 87.9%; with NCI/ADR-RES ovarian, 75.9%.

Consider `O=C(O)Cc1ccc(O)c(O)c1`, for which the growth in the assay with SK-MEL-2 melanoma is 109%; with EKVX NSCLC, 89.4%; with SN12C renal, 99.4%; in the assay on TK-10 renal, 112%; in the assay on ACHN renal, 108%; in the assay with CAKI-1 renal, 99.5%. For the same compound, the growth was -24.1% (active) in the assay on CCRF-CEM leukemia; 98.6% in the assay on MOLT-4 leukemia; 92.4% in the assay on RPMI-8226 leukemia; 104% with OVCAR-8 ovarian; 96.2% in the assay on OVCAR-5 ovarian; 109% in the assay on OVCAR-4 ovarian. Further, the growth in the assay on SK-OV-3 ovarian was 99.3%; in the assay with OVCAR-3 ovarian it was 108%; with HS 578T breast, 90%; with NCI/ADR-RES ovarian, 111%.

For `Cc1ccc(NC(=S)NNC(=S)Nc2ccc(C)cc2)cc1`, the growth with SK-MEL-2 melanoma is 66.1%; with EKVX NSCLC, 92.7%; in the assay on SN12C renal it was 68.1%; in the assay with TK-10 renal it was 86.7%; with ACHN renal, 77.1%; in the assay on CAKI-1 renal, 67.8%. Also, the growth in the assay on A498 renal was 73.4%; in the assay with CCRF-CEM leukemia, 43.9%; in the assay on MOLT-4 leukemia, 45.3%; in the assay on SR leukemia, 27.4%; in the assay on OVCAR-8 ovarian, 76%; in the assay on OVCAR-5 ovarian, 89.1%. In addition, the growth in the assay on OVCAR-4 ovarian was 106%; in the assay on SK-OV-3 ovarian, 59.7%; in the assay on OVCAR-3 ovarian it was 64.5%; in the assay on HS 578T breast, 78.4%; with NCI/ADR-RES ovarian, 31.7%.

Regarding `OC(CCN1CCCC1)(c1ccccc1)C1CCCCC1` (centres undefined), the growth with SK-MEL-2 melanoma is 111%; with EKVX NSCLC, 97.5%; with SN12C renal, 95.9%; in the assay with TK-10 renal, 108%; in the assay on ACHN renal, 94.7%; with CAKI-1 renal, 95.7%. The growth is 116% in the assay with A498 renal; 98.2% in the assay with CCRF-CEM leukemia; 109% in the assay on MOLT-4 leukemia; 123% with SR leukemia; 114% in the assay on RPMI-8226 leukemia; 104% in the assay with OVCAR-8 ovarian. The growth in the assay with OVCAR-4 ovarian was 104%; in the assay on SK-OV-3 ovarian it was 120%; in the assay on OVCAR-3 ovarian it was 105%; in the assay on HS 578T breast, 103%; in the assay on NCI/ADR-RES ovarian, 105%.

Take `COc1ccc(-c2cc(-c3ccc(Cl)cc3)nc(SCCCC(=O)NO)n2)cc1`: the growth was 0.495% (active) with SK-MEL-2 melanoma; -19.2% (active) with EKVX NSCLC; 2.49% (active) in the assay on SN12C renal; 13.8% in the assay with TK-10 renal; 2.98% (active) in the assay with ACHN renal; -0.0585% (active) with CAKI-1 renal. Also, the growth with A498 renal is -19% (active); in the assay on MOLT-4 leukemia, 9.27% (active); in the assay on SR leukemia, 22.8%; in the assay with OVCAR-8 ovarian it was 8.07% (active); with OVCAR-5 ovarian it was 24.5%; in the assay on OVCAR-4 ovarian, 18.2%. Also, the growth in the assay on SK-OV-3 ovarian was 5.99% (active); with IGROV1 ovarian, 2.96% (active); in the assay with OVCAR-3 ovarian, -1.93% (active); with HS 578T breast, 37.9%; in the assay on NCI/ADR-RES ovarian, -33.6% (active).

Turning to `O=C(c1ccccc1)N(C(=O)c1ccccc1)N1CCCC1`, the growth was 95.6% in the assay on SK-MEL-2 melanoma; 103% in the assay with EKVX NSCLC; 100% in the assay with SN12C renal; 101% in the assay on TK-10 renal; 96.3% in the assay with ACHN renal; 91.1% in the assay with CAKI-1 renal. Further, the growth with CCRF-CEM leukemia was 94.8%; with MOLT-4 leukemia it was 99.3%; in the assay on RPMI-8226 leukemia, 103%; in the assay with OVCAR-5 ovarian, 99.3%; in the assay on OVCAR-4 ovarian it was 106%; in the assay with SK-OV-3 ovarian, 109%. For the same compound, the growth is 110% in the assay on OVCAR-3 ovarian, 105% in the assay with HS 578T breast and 102% with NCI/ADR-RES ovarian.

In the case of `COC1=CC(=O)OC(c2ccc(OC)cc2)C1` (centres undefined), the growth in the assay with SK-MEL-2 melanoma was 98.9%; in the assay with EKVX NSCLC it was 96.1%; in the assay with SN12C renal, 99.3%; with TK-10 renal, 104%; in the assay with ACHN renal, 103%; in the assay with CAKI-1 renal, 85.8%. Besides, the growth in the assay with A498 renal is 96.4%; with CCRF-CEM leukemia, 107%; in the assay with MOLT-4 leukemia, 101%; in the assay with RPMI-8226 leukemia it was 111%; with OVCAR-8 ovarian, 105%; in the assay on OVCAR-5 ovarian, 106%. Moreover, the growth is 106% with OVCAR-4 ovarian; 117% with SK-OV-3 ovarian; 103% with OVCAR-3 ovarian; 111% in the assay on HS 578T breast; 102% with NCI/ADR-RES ovarian.
